Values without a mark were called inactive. Activity calls are given as the source filed them.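 The calls were made as follows: active = viability at 10 µM of 29.74% or lower, 3 SD below the compound median; inactive = the rest.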

The nature of this assay: viability of HCT116 lacking mutant beta-catenin – cell-based, DP diverse set, validation, pilot screen (AID 1004). Conditions: HCT116 (mutant beta-catenin deleted) viability, CellTiter-Glo, 60 h; at 10 µM; stronger effect = lower value. On the technique in general: Cellular ATP, detected with luciferase, serves as a proxy for viable cell number.
Broadly, the viability is a read-out of living cells in per cent, often relative to untreated cells. For `COC(=O)c1cc2c(s1)-c1ccccc1OC2`, the viability is 98%.

`COc1ccc2nc(S(=O)Cc3ncc(C)c(OC)c3C)[nH]c2c1` (stereo unspecified): the viability is 96.8%.

Consider `[O][C@H]1[C@@H](O)[C@@H](CO)O[C@@H](O[C@@H]2[C@@H]3OC[C@H]2O[C@H](O[C@@H]2[C@@H](O)[C@H](C[C@@H]4[C@@H]5OC[C@H]4O[CH][C@@H]5O)O[C@H](CO)[C@@H]2OS(=O)(=O)O)[C@@H]3OS(=O)(=O)O)[C@@H]1O`, for which the viability is 96.4%.

Consider `O=C1OC2(c3ccc(O)cc3Oc3cc(O)ccc32)c2ccccc21`, for which the viability was 96.5%.

For the compound `CCOC(=O)c1c(N)sc(C)c1-c1ccccc1`, the viability was 108%.

`COc1cc(CNC(=O)CCCC/C=C/C(C)C)ccc1O`: the viability is 95.2%.

On to `C[C@H]1c2cccc(O)c2C(O)=C2C(=O)[C@]3(O)C(O)=C(C(N)=O)C(=O)[C@@H](N(C)C)[C@@H]3[C@@H](O)[C@@H]21`, for which the viability was 107%.

As for `CC(=O)N1CCN(c2ccc(OC[C@H]3CO[C@](Cn4ccnc4)(c4ccc(Cl)cc4Cl)O3)cc2)CC1`, the viability was 76.8%.

As to `COc1ccc(CC(N)C(=O)N[C@H]2[C@@H](O)[C@H](n3cnc4c(N(C)C)ncnc43)O[C@@H]2CO)cc1` (stereo partly specified), the viability was 7.16% (active).

Take `C=CCc1ccc(O)c(-c2cc(CC=C)ccc2O)c1`: the viability was 99.2%.

On to `CC[n+]1c(-c2ccccc2)c2cc(N)ccc2c2ccc(N)cc21`, for which the viability is 51.3%.

As to `OCCN(CCO)c1nc(N2CCCCC2)c2nc(N(CCO)CCO)nc(N3CCCCC3)c2n1`, the viability was 109%.

As for `COc1ccc2c3c1O[C@H]1C[C@@H](O)C=C[C@@]31CCN(C)C2`, the viability is 94%.

For `NC(=NCc1ccccc1)NC(=O)c1nc(Cl)c(N)nc1N`, the viability is 88.8%.

Regarding `CN1CCN(C2Cc3ccccc3Sc3ccc(S)cc32)CC1` (stereo unspecified), the viability is 79.5%.

Regarding `COc1ccc2cc([C@H](C)C(=O)O)ccc2c1`, the viability was 96.8%.

Take `COc1ccc(/C=C/c2cc(OC)cc(=O)o2)cc1`: the viability is 103%.

In the case of `CC12CC3(O)OC(O1)C1(COC(=O)c4ccccc4)[C@@H]3CC21O[C@@H]1O[C@H](CO)[C@@H](O)[C@H](O)[C@H]1O`, the viability is 93.9%.

On to `CC(C)NCC(O)COc1cccc2ccccc12` (stereo unspecified), for which the viability was 94.6%.

On to `C[C@@H]1CC[C@]2(C(=O)O)CC[C@]3(C)C(=CCC4[C@@]5(C)C[C@@H](O)[C@H](O)[C@@](C)(CO)C5CC[C@]43C)C2[C@H]1C` (stereo partly specified), for which the viability is 100%.

In the case of `C[C@H](CCC(=O)O)[C@H]1CC[C@H]2[C@@H]3CC[C@@H]4C[C@H](O)CC[C@]4(C)[C@H]3CC[C@]12C`, the viability was 102%.

Regarding `CC1=C(/C=C/C(C)=C/C=C/C(C)=C/C(=O)O)C(C)(C)CCC1`, the viability was 96.5%.

Regarding `C[C@]12CC[C@@H]3c4ccc(O)cc4CC[C@H]3[C@@H]1CC[C@H]2O`, the viability is 91.1%.

Turning to `CCC(C)C(O)C(C)C(=O)C(C)/C=C(\C)CC(C)C1OC(=O)C1CC` (stereo unspecified), the viability is 107%.

For the compound `CC1(C)[C@@H](O[C@H]2O[C@H](C(=O)O)[C@@H](O)[C@H](O)[C@H]2O[C@@H]2O[C@H](C(=O)O)[C@@H](O)[C@H](O)[C@H]2O)CC[C@]2(C)[C@H]3C(=O)C=C4[C@@H]5C[C@@](C)(C(=O)O)CC[C@]5(C)CC[C@@]4(C)[C@]3(C)CC[C@@H]12`, the viability was 101%.

In the case of `CCOC(=O)C(C)(C)Oc1ccc(Cl)cc1`, the viability is 98.7%.

On to `Cc1ccc2c(c1)C(=O)C1(O)CCN(c3ccccc3)C1=N2` (stereo unspecified), for which the viability was 91%.

`CC(C)=CCC[C@](C)(O[C@@H]1O[C@H](CO)[C@@H](O)[C@H](O)[C@H]1O)[C@H]1CC[C@]2(C)[C@@H]1[C@H](O)C[C@@H]1[C@@]3(C)CC[C@H](O[C@@H]4O[C@H](CO)[C@@H](O)[C@H](O)[C@H]4O[C@@H]4O[C@H](CO)[C@@H](O)[C@H](O)[C@H]4O)C(C)(C)[C@@H]3[C@@H](O)C[C@]12C`: the viability is 93.8%.

Regarding `Cc1cc2c(C(C)C)c(O)c(O)c(C=O)c2c(O)c1-c1c(C)cc2c(C(C)C)c(O)c(O)c(C=O)c2c1O`, the viability is 28.5% (active).

On to `COc1cc([C@@H]2c3cc4c(cc3[C@H](O)[C@H]3COC(=O)[C@H]23)OCO4)cc(OC)c1OC`, for which the viability was 37.4%.

For `CSc1ccc(/C=C2/C(C)=C(CC(=O)O)c3cc(F)ccc32)cc1`, the viability is 96%.

The values above are taken from PubChem BioAssay AID1004 (SRMLSC, 2008).
